Rab9 prom act – qHTS Assay for Rab9 Promoter Activators. Huh7 Rab9 promoter-luciferase reporter, luminescence, 24 h. Potency, µM (highest dose often 9.22 µM), inactives show top-dose activation, negative = inhibition, usual class: activators. 320,000 compounds, 2.8% hits. AID 485297, 2010; also: % of control where 0% means no effect; nearly all actives have a fitted effect of over 60% in size
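Huh7 cells stably carrying Rab9 promoter–luciferase reporter, plated 1500 cells/well, compound added after 2 h and incubated 24 h at 37 °C; luciferase luminescence then read after 10 min with detection reagent.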
Luc counter – Counterscreen for Luciferase (Kinase-Glo TM) Inhibition. Luciferin 4-monooxygenase (Photuris pensylvanica), Q27757. Kinase-Glo luciferase, ATP luminescence, 8 min. Potency, µM (highest dose often 38.3 µM), without a hit: top-dose activity change, negative = inhibition, usual class: inhibitors. 200,000 compounds, 0.28% hits; also: % is scaled to controls: 0 for no effect and ±100 for the full control effect; nearly all actives have a fitted effect of over 60% in size
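Compounds were added to a substrate mix at pH 7.2 (50 mM imidazole, 10 uM ATP, within the enzyme's linear range), followed by Kinase-Glo detection reagent; luminescence was measured after 8 minutes at ambient temperature.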
NPC1 prom act – qHTS Assay for NPC1 Promoter Activators; Huh7 NPC1 promoter luciferase reporter, 24 h; Potency, µM (doses to about 9.22 µM), inactives show at the top dose activation, actives largely listed as activators; 320,000 compounds, 2.4% hits; AID 485313, 2010; also: % of control where 0% means no effect; nearly all actives have a fitted effect of over 60% in size
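Huh7 cells stably carrying NPC1 promoter–luciferase, plated in Opti-MEM with 10% FBS for 2 h, were exposed to compound in DMSO for 24 h at 37 °C; luciferase reagent was added for 10 min and luminescence read.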
SMN2 splice enh – qHTS Assay for Enhancers of SMN2 Splice Variant Expression | HEK293 SMN2-luciferase splicing reporter, luminescence, 30-36 h | Potency, µM (series often up to 46.1 µM), inactives show at the top dose activity change, positive = activation, most hits filed as activators | 210,000 compounds, 2.8% hits | AID 1458, 2008; also: % of control where 0% means no effect; nearly all actives have a fitted effect of over 55% in size
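HEK293 cells carry an SMN2 […]–luciferase reporter in which exon 7 inclusion puts luciferase in frame. Cells were plated 10-12 h before compound addition, then incubated 30-36 h at 37C. ONE-Glo luminescence was read; sodium butyrate at 4.5 mM final served as control.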
ELG1 genotox – qHTS screen for small molecules that induce genotoxicity in human embryonic kidney (HEK293T) cells expressing luciferase-tagged ELG1 | 330,000 compounds, 1.3% hits | HEK293T ELG1-luciferase reporter, luminescence, 16 h | AID 504466, 2011 | Potency, µM (doses to about 46 µM), without a hit: at the highest dose activity change, positive = activation, most hits filed as activators; also: % of control where 0% means no effect; nearly all actives have a fitted effect of over 60% in size
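Quantitative HTS format in 1536-well plates. HEK293T ELG1-luciferase reporter cells receive test compound and are incubated 16 hr at 37 °C, 5% CO2; ONE-Glo added, 30 min room temperature, then luminescence read.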
FLuc modulator – qHTS profiling assay for firefly luciferase inhibitor/activator using purifed enzyme and Km concentrations of substrates (counterscreen for miR-21 project). Luciferin 4-monooxygenase (Photinus pyralis), P08659. purified FLuc, Km substrates, luminescence inhibition. Potency, µM (series often up to 57.5 µM), inactives show at the highest dose activity change, negative = inhibition, actives largely listed as inhibitors. 360,000 compounds, 6.9% hits. AID 588342, 2011;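 also: plate controls were vehicle for no effect and reference inhibitor for full effect; nearly all actives have a fitted effect of over 55% in size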
Target sequence (P08659 whole entry, looked up): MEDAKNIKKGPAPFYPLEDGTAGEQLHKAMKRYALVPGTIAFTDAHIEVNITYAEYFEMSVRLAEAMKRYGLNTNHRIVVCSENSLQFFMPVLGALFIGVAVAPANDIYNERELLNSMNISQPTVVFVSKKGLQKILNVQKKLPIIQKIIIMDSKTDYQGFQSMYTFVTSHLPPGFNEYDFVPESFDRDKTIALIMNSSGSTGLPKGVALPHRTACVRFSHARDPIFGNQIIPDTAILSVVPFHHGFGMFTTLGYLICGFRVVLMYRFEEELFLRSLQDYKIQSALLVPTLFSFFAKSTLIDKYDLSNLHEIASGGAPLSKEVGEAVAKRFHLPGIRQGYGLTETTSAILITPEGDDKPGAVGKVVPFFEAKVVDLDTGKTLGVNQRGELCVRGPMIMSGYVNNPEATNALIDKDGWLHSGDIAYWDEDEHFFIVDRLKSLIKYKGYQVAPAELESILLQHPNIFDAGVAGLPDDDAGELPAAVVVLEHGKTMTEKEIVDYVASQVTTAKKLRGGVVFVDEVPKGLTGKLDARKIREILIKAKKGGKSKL
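Purified P. pyralis luciferase, 10 nM final, with Km-level 10 uM D-luciferin and 10 uM ATP in 50 mM Tris acetate pH 7.5, 10 mM Mg acetate, 0.01% Tween-20, 0.05% BSA; 6-point qHTS titration about 60 µM downward; luminescence read.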
An asterisk follows results filed as active; [ ] = dose if it differs, or a comment. An excerpt weighted towards active compounds, which were near 7.5% of everything screened. Calls follow the shape of the dose curve; as a rule, active = well fitted curve in the direction sought with a large enough effect; inconclusive = small, poorly fitted or top-dose-only effect, or another doubt; inactive = no such curve, though single readings can be large; an effect the other way counts as inactive or inconclusive. Potency is read from the fitted curve at half-maximal effect.

What do the screens show for `Cc1sc(N2CCN(S(=O)(=O)c3ccc4c(c3)NC(=O)CO4)CC2)nc1-c1ccccc1`?
Rab9 prom act: -12%; NPC1 prom act: -6%; ELG1 genotox: 0%; FLuc modulator: 2%

How did C(=N\Nc1nc2ccccc2[nH]1)/c1ccncc1 do in these assays?
Rab9 prom act: inconclusive; Luc counter: -5%; NPC1 prom act: inconclusive; SMN2 splice enh: -9%; ELG1 genotox: inconclusive; FLuc modulator: inconclusive

Results for Oc1c(C(c2ccc(Cl)cc2Cl)N2CCCC2)sc2nc(-c3ccco3)nn12 (stereo not drawn) ?
FLuc modulator: -15%

How did Nc1c(-c2ccc(Cl)cc2)cnc2c(-c3ccc(F)cc3)cnn12 do in these assays?
Rab9 prom act: 0.5µM*; NPC1 prom act: 0.56µM*; ELG1 genotox: 7.3µM*; FLuc modulator: 1.5µM*

Results for COc1ccc(C)cc1NC(=O)c1cn(C)c(=O)c2cc(OC)c(OC)cc12 ?
SMN2 splice enh: 5%; FLuc modulator: 3%

How did CC(=O)c1ccc(OCc2cc(C(=O)N(C)Cc3cc(C)no3)no2)cc1 do in these assays?
Rab9 prom act: 23%; NPC1 prom act: 16%; ELG1 genotox: 12%; FLuc modulator: inconclusive

How did O=C(CSc1nc2ccccc2o1)N/N=C/c1ccc(O)c(O)c1 do in these assays?
Rab9 prom act: -2%; NPC1 prom act: -5%; ELG1 genotox: 14%; FLuc modulator: 19µM*

What do the screens show for `Cc1ccc(C(=O)Nc2ccccc2C(=O)N2CCCCCC2)cc1`?
Rab9 prom act: 0%; NPC1 prom act: 1%; ELG1 genotox: -1%; FLuc modulator: -16%

Results for CCCCOc1ccc(CSc2ncn[nH]2)cc1 ?
Rab9 prom act: inconclusive; Luc counter: -4%; NPC1 prom act: inconclusive; SMN2 splice enh: 10%; ELG1 genotox: 14%; FLuc modulator: 7.6µM*

What do the screens show for `COc1cc(Cl)ccc1OCc1cc(C(=O)N(C)Cc2nnc(C)o2)no1`?
Rab9 prom act: 26%; NPC1 prom act: 29%; ELG1 genotox: inconclusive; FLuc modulator: inconclusive

How did Clc1nc(-c2ccccn2)nc2scc(-c3ccccc3)c12 do in these assays?
Rab9 prom act: 4.5µM*; Luc counter: -15%; NPC1 prom act: inconclusive; SMN2 splice enh: 5.6µM*; ELG1 genotox: inconclusive; FLuc modulator: 0.38µM*

How did O=C(NCCCNC(=O)c1ccc(-c2cccc(Cl)c2)o1)c1cnccn1 do in these assays?
Rab9 prom act: 6%; NPC1 prom act: -3%; ELG1 genotox: -4%; FLuc modulator: -9%

How did COc1ccc2c(c1)CCc1sc(NC(=O)c3cccc(Br)c3)nc1-2 do in these assays?
FLuc modulator: -13%

What do the screens show for `COC(=O)COc1ccc2c(c1)O/C(=C\c1cccc([N+](=O)[O-])c1)C2=O`?
Rab9 prom act: 7%; NPC1 prom act: -3%; ELG1 genotox: 2%; FLuc modulator: -8%

How did Nc1ccccc1N=Cc1ccc(-c2cccc(Cl)c2)o1 do in these assays?
Rab9 prom act: 3.2µM*; Luc counter: -3%; NPC1 prom act: 2.8µM*; ELG1 genotox: -6%; FLuc modulator: 3µM*

What do the screens show for `O=S(=O)(c1ccc(-c2cc(C(F)(F)F)on2)s1)N1CCN(c2ccc(F)cc2)CC1`?
FLuc modulator: -5%

What do the screens show for `COc1ccc(-c2[nH]ncc2/C=N/NC(=O)c2ccncc2)c(OC)c1`?
Rab9 prom act: -1%; NPC1 prom act: 1%; ELG1 genotox: -1%; FLuc modulator: 3%

How did Cc1cccc(/C=C2\Sc3ccc(C(=O)N4CCC(C(N)=O)CC4)cc3N(C)C2=O)c1 do in these assays?
Rab9 prom act: -6%; NPC1 prom act: -20%; ELG1 genotox: -9%; FLuc modulator: 19µM*

How did COc1ccc(NC(=O)Cn2cnc3c(nc4n3CCCCC4)c2=O)cc1Cl do in these assays?
FLuc modulator: -10%

How did CSc1nc2ccc(NC(=O)C3=NN(c4ccccc4)C(=O)CC3)cc2s1 do in these assays?
Rab9 prom act: 0%; Luc counter: 0%; NPC1 prom act: 6%; SMN2 splice enh: inconclusive; ELG1 genotox: 0%; FLuc modulator: 19µM*

What do the screens show for `C(=N\Nc1nc(-c2ccccc2)cs1)/c1ccncc1`?
Rab9 prom act: inconclusive; Luc counter: -2%; NPC1 prom act: 3.2µM*; ELG1 genotox: 6%; FLuc modulator: 11µM*

How did CCOc1ccc2c(c1)nc(SCC(=O)c1cccs1)n2C do in these assays?
Rab9 prom act: 25%; Luc counter: -3%; NPC1 prom act: inconclusive; SMN2 splice enh: 23%; ELG1 genotox: inconclusive; FLuc modulator: 12µM*

Results for C(=N\Nc1ccccc1)/c1nc2ccccc2s1 ?
Rab9 prom act: 0.79µM*; NPC1 prom act: 3.5µM*; ELG1 genotox: inconclusive; FLuc modulator: 1.5µM*

What do the screens show for `CCOC(=O)c1c(S(=O)(=O)N2CCCC(C(=O)Nc3cccc(Cl)c3)C2)c(C)n(C)c1C` (stereo not drawn)?
FLuc modulator: 0%

Results for COc1ccc(CCCC(=O)Nc2ccccc2F)cc1 ?
Rab9 prom act: inconclusive; Luc counter: 1%; NPC1 prom act: 19%; SMN2 splice enh: 15%; ELG1 genotox: inconclusive; FLuc modulator: 13µM*

Results for CCC1CCc2c(sc(NC(=O)c3cccnc3)c2C(N)=O)C1 (stereo not drawn) ?
Rab9 prom act: inconclusive; Luc counter: -2%; NPC1 prom act: 22%; SMN2 splice enh: 19%; ELG1 genotox: inconclusive; FLuc modulator: inconclusive

Results for COc1cc(Cl)ccc1OCc1cc(C(=O)NC(C)Cc2cnccn2)no1 (stereo not drawn) ?
Rab9 prom act: 1.1µM*; NPC1 prom act: 2.5µM*; ELG1 genotox: inconclusive; FLuc modulator: 6.7µM*

Results for CNc1ccc(/C=C2\CSc3ccccc3C2=O)cc1[N+](=O)[O-] ?
Rab9 prom act: 14%; Luc counter: -21%; NPC1 prom act: 10%; SMN2 splice enh: -51%; ELG1 genotox: inconclusive; FLuc modulator: 0.76µM*

Results for O=C(NCc1ccco1)c1ccc(Oc2ccccc2)cc1 ?
Rab9 prom act: 16%; Luc counter: 0%; NPC1 prom act: 14%; SMN2 splice enh: 0%; ELG1 genotox: inconclusive; FLuc modulator: 24µM*

From PubChem BioAssay
